B1: ENSMUSG00000061578.285|Ksr2 (ssRNA)
RNA: GGGAGUUCUACAGUCCGACGAUCGCUUCGAUAUCCGCAUGCUAGGAUAUAUCUCUGUGGCCAGGGCUGGACUGAGACUGACCCCCUCCUACUAAGCAUCUUAGAGUUUCUCUUUUCUCUUUAAUUGCAUCAGGACCCCUUUGGUCCAUGUACCCCGGUCUCUGUCACAUGCCUUUGUAUCUUGGAGGAAGUAAGAGAGGAGAGAGCCAGGGAGGGCUGAAGCUCUGGGACCCUGAAGUGUCCCCCGGGAACUGGGACUCACUCAUCUUCUCCUGUUUGUAGCUCAAUGACCCAGUGGGUCACACUCUUGCGGUCGCACUAGUGUGGAAUUCUCGGGUGUCAAGG
B2: ENSMUSG00000029028.201|Lrrc47 (ssRNA)
RNA: GGGAGUUCUACAGUCCGACGAUCGCUUCGAUAUCCGCAUGCUAAGCACACAGCUGCCAUCCCUCGAGCCACAGUGCCUGGUCCUAAGGACCCAGCAGCUGCACAGAGGACUUGGUGGCCCCGUGCCUUGCCAUCUGGCUGAGAAGAGAACCAGACCCUCAGCCUUCCCCCUCGACACCUUCUCGUUGGUGACCUCUGACCUUAAAGGACCAUUUCUACCUUCUGUAAAAGAACACCUGUUUGGGGUUGCGUGCGGCUUUCAUCCUAAGGCCGUGCGAGAGCCGUUAGCUGUCAGAACUAGUGACUCUUGCGGUCGCACUAGUGUGGAAUUCUCGGGUGUCAAGG
B3: ENSMUSG00000028439.16|Fam219a (ssRNA)
RNA: GGGAGUUCUACAGUCCGACGAUCGCUUCGAUAUCCGCAUGCUAAUUCAGUAGUGGGCGGGGUCGCCGCGGUGCACGGGGCGCUGACCUGGGCCCGGUGGGAUGCAGCAGGAGAGACCCCUACCCUGCUGGUCCACUGGUCCCCAGCCCCGCGCCUCUUAGAGCCGCCAACCUCGUAACAGUCAUUGCUUCCUCCUAUGGUAGGACGUGUACCUCUGUGUGUUCAAGGAGCCGGAGAAACCAAAACCGGGUCUGUCUCCAGCCCCGGGGCUGAGGAGGGGUGGGCACUGUUUGUUCGGUUACUUCUCUUGCGGUCGCACUAGUGUGGAAUUCUCGGGUGUCAAGG
B4: ENSMUSG00000031028.682|Tub|139:143;183:187;256:260 (ssRNA)
RNA: GGGAGUUCUACAGUCCGACGAUCGCUUCGAUAUCCGCAUGCUACUAUUUUGGAGUGGUCAGACAUUUUAUUUUUGUUCAAAAUUAUCUGGAGUUUUAGACAAACUUGCAAAACUGUGCUUUUAUUAAGUGACUUUUUGAAUAAACUUUUUGGUAUUCUGAAGCAAAUGUAUUUAUUUAUUGCAUACUGCAAUGACAAACUUGGUAUUUUCCCAUAAUGACAUUAUCAUACUUGUAGAAUUUAGUGUUUGUCUAAGUACAGACAUGUAUCAACACAUUAAACUUGAACUGUUUGACGGCACACACUCUUGCGGUCGCACUAGUGUGGAAUUCUCGGGUGUCAAGG
B5: ENSMUSG00000090935.52|Synj2bp (ssRNA)
RNA: GGGAGUUCUACAGUCCGACGAUCGCUUCGAUAUCCGCAUGCUAGUGUCCCUGAGAGUACAGCACAGGUUACCAGUGCAGAAUGGACCUAUAGUACAUCGAGGUGAAGGAGAGCCAAGUGGAGUUCCUGUAGCUAUGGUGCUGCUACCAGUGUUUGCCCUCACCAUGGUAGCAGUUUGGGCCUUCGUGAGAUACCGAAAGCAGCUUUGAAAUGCUUGCUGUCUUCCAGUGUGUCCAAUGAACUCUCUCUCUCACUCACCAUCUCUGACAUCCUCCCAUAUUCUUUCUCCUCCACAUAGCCAAUACUCUUGCGGUCGCACUAGUGUGGAAUUCUCGGGUGUCAAGG
B6: ENSMUSG00000061578.273|Ksr2 (ssRNA)
RNA: GGGAGUUCUACAGUCCGACGAUCGCUUCGAUAUCCGCAUGCUAGGCCCUGGGCUCCAGAGUCGCUGAAGACCACUCUCCACAGCAGCUGUAACCCCAUCUAACAAGCCCUGUUCUGGAUAUAUCUCUGUGGCCAGGGCUGGACUGAGACUGACCCCCUCCUACUAAGCAUCUUAGAGUUUCUCUUUUCUCUUUAAUUGCAUCAGGACCCCUUUGGUCCAUGUACCCCGGUCUCUGUCACAUGCCUUUGUAUCUUGGAGGAAGUAAGAGAGGAGAGAGCCAGGGAGGGCUGAAGCUCUGGGACCCUCUUGCGGUCGCACUAGUGUGGAAUUCUCGGGUGUCAAGG
B7: ENSMUSG00000058297.285|Spock2|1:12;131:136 (ssRNA)
RNA: GGGAGUUCUACAGUCCGACGAUCGCUUCGAUAUCCGCAUGCUAACACACACACACAGAGAGAGAGAGAGAGAGAGAGAGAGAGAGAGAGAGAAAGAGAGAGAGAAUGAGAGAGAAUGAGAGAGAGAAUACCCGAGGGCCACCCUGAUGCCCAGGAAGAGUGAGGGCAGCCCCCACACACGUGGAAGAGGCUGGGCAGCUAGCUACUGGGGACCUUGUGCUGAGGCUUCCAGGACAAAGCCCCAGUCUGGCUCUCCCCCAGCCUCUCAGGGGCACUGGCUGGUCACAUCCACUGAGUAUUGAUCCUCUUGCGGUCGCACUAGUGUGGAAUUCUCGGGUGUCAAGG
B8: ENSMUSG00000058297.297|Spock2|59:64 (ssRNA)
RNA: GGGAGUUCUACAGUCCGACGAUCGCUUCGAUAUCCGCAUGCUAUGAGAGAGAGAAUACCCGAGGGCCACCCUGAUGCCCAGGAAGAGUGAGGGCAGCCCCCACACACGUGGAAGAGGCUGGGCAGCUAGCUACUGGGGACCUUGUGCUGAGGCUUCCAGGACAAAGCCCCAGUCUGGCUCUCCCCCAGCCUCUCAGGGGCACUGGCUGGUCACAUCCACUGAGUAUUGAUCGGUUGGACUUUAGGGAAGAGCCUCCUCCUUCCCAUUCCUUUCUGCCACCCUGGAAUGGCCACCUUAAUCGUCCUCUUGCGGUCGCACUAGUGUGGAAUUCUCGGGUGUCAAGG
B9: ENSMUSG00000058297.284|Spock2|1:18;137:142 (ssRNA)
RNA: GGGAGUUCUACAGUCCGACGAUCGCUUCGAUAUCCGCAUGCUAACACACACACACACACACAGAGAGAGAGAGAGAGAGAGAGAGAGAGAGAGAGAGAAAGAGAGAGAGAAUGAGAGAGAAUGAGAGAGAGAAUACCCGAGGGCCACCCUGAUGCCCAGGAAGAGUGAGGGCAGCCCCCACACACGUGGAAGAGGCUGGGCAGCUAGCUACUGGGGACCUUGUGCUGAGGCUUCCAGGACAAAGCCCCAGUCUGGCUCUCCCCCAGCCUCUCAGGGGCACUGGCUGGUCACAUCCACUGAGUACUCUUGCGGUCGCACUAGUGUGGAAUUCUCGGGUGUCAAGG
B10: ENSMUSG00000058297.286|Spock2|1:6;125:130 (ssRNA)
RNA: GGGAGUUCUACAGUCCGACGAUCGCUUCGAUAUCCGCAUGCUAACACACAGAGAGAGAGAGAGAGAGAGAGAGAGAGAGAGAGAGAAAGAGAGAGAGAAUGAGAGAGAAUGAGAGAGAGAAUACCCGAGGGCCACCCUGAUGCCCAGGAAGAGUGAGGGCAGCCCCCACACACGUGGAAGAGGCUGGGCAGCUAGCUACUGGGGACCUUGUGCUGAGGCUUCCAGGACAAAGCCCCAGUCUGGCUCUCCCCCAGCCUCUCAGGGGCACUGGCUGGUCACAUCCACUGAGUAUUGAUCGGUUGGCUCUUGCGGUCGCACUAGUGUGGAAUUCUCGGGUGUCAAGG

Whole data set: some 9,900 sequences, median “r (bound/input frequency ratio)” near 0.7, cut for the highest 2% near 6.5. For the sample, the highest values were picked, then their nearest neighbours and some sequences at random.

The test deals with TDP-43 (Homo sapiens, UniProt Q13148 1-414). The experiment in a line: RNA Bind-n-Seq with designed 260-mer pool; 25 mM Tris-HCl, 150 mM KCl, 3 mM MgCl2, BSA (printed 500 mg/mL), 20 units/mL SUPERase IN; pH not stated; 500 nM RNA pool, 1 h, 4 C; TDP-43 5, 50, 500 nM; high values mean tight binding. Particulars: protein: recombinant; tags: SBP (GST cleaved off with PreScission; pGEX-GST-SBP). The method, boiled down: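 Binding (R) is the ratio of each oligo's mapped-read-normalized abundance in the bound fraction to its abundance in the input. To obtain it, SBP-tagged recombinant TDP-43 (5, 50 or 500 nM) on streptavidin beads was incubated with 500 nM of an in vitro-transcribed 260-nt 3′ UTR oligo pool for 1 h at 4 °C in 25 mM Tris-HCl, 150 mM KCl, 3 mM MgCl2, BSA and SUPERase IN. The RNA retained after washing was released with biotin, then reverse transcribed, amplified by PCR and sequenced.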
TDP-43, sequence (Q13148 whole entry): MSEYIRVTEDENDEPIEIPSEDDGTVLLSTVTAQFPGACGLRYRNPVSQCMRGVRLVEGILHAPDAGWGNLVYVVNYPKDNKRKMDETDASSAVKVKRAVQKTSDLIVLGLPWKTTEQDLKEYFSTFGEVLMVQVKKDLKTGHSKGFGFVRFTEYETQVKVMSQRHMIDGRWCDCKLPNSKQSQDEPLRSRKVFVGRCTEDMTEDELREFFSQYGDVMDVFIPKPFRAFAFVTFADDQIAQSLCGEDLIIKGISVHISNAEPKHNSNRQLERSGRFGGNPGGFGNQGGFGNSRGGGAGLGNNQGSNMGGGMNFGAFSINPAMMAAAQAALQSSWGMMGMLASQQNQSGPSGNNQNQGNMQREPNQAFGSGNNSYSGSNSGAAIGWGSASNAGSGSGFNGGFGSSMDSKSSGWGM
As for B1, the binding signal was 0.368 R (bound/input frequency ratio). Take B2: the binding signal was 0.156 R (bound/input frequency ratio). The same measure for B3: 0.466 R (bound/input frequency ratio); for B4: 0.0217 R (bound/input frequency ratio). Turning to B5, the binding signal was 1.19 R (bound/input frequency ratio).

For the molecule B6, the binding signal was 0.384 R (bound/input frequency ratio). B7: the binding signal is 7.3 R (bound/input frequency ratio).

Regarding B8, the binding signal was 6.44 R (bound/input frequency ratio). The value for B9 was 8.98 R (bound/input frequency ratio).

On to B10, for which the binding signal was 6.42 R (bound/input frequency ratio).
